Values without a mark were called inactive.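 How the source made its calls: active = AUC reduced over 20% with Padj below 0.05 in at least 2 of 3 replicates; inactive = otherwise.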
Experiments:
Assay in all cases: growth AUC relative to DMSO control (median of replicates) (fraction); higher = more growth (less inhibition), active = hit call of the paper
Details in all cases: 20 µM; 24 h
Coprococcus comes = test system: Coprococcus comes
Outline: (§1)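 For each compound at 20 µM (1% DMSO), gut bacterial monocultures seeded at OD600 0.05 grew anaerobically in mGAM at 37 °C in round-bottom 96-well plates. Hourly OD600 readings over 24 h gave growth curves whose minimum OD was set to 0. Area under these curves was normalised to the plate median of solvent-only wells, or to row and column medians on the industrial chemical plate. Values are medians of three biological replicates grown on separate days.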

Escherichia coli ED1a = test system: Escherichia coli ED1a
Outline: as §1

Escherichia coli IAI1 = test system: Escherichia coli IAI1
Outline: as §1

Eubacterium rectale = test system: Eubacterium rectale
Outline: as §1

[1] = test system: Fusobacterium nucleatum subsp. animalis
Outline: as §1

Lactobacillus gasseri = test system: Lactobacillus gasseri
Outline: as §1

Lactobacillus paracasei = test system: Lactobacillus paracasei
Outline: as §1

Odoribacter splanchnicus = test system: Odoribacter splanchnicus
Outline: as §1

[2] = test system: Parabacteroides distasonis
Outline: as §1

Parabacteroides merdae = test system: Parabacteroides merdae
Outline: as §1

Roseburia intestinalis = test system: Roseburia intestinalis
Outline: as §1

Streptococcus salivarius = test system: Streptococcus salivarius
Outline: as §1

SMILES	growth AUC (Coprococcus comes)	growth AUC (Escherichia coli ED1a)	growth AUC (Escherichia coli IAI1)	growth AUC (Eubacterium rectale)	growth AUC [1]	growth AUC (Lactobacillus gasseri)	growth AUC (Lactobacillus paracasei)	growth AUC (Odoribacter splanchnicus)	growth AUC [2]	growth AUC (Parabacteroides merdae)	growth AUC (Roseburia intestinalis)	growth AUC (Streptococcus salivarius)
COP(=S)(OC)Oc1ccc([N+](=O)[O-])cc1	0.992	0.999	1	1.13	1.13	0.915	0.989	0.771	0.93	0.964	0.917	0.968
Nc1ccncc1	0.95	0.99	0.983	0.949	0.969	0.897	1	0.974	1.02	1.02	0.981	0.981
[Cl][Sn]([c]1ccccc1)([c]1ccccc1)[c]1ccccc1	0.0492 (active)	0.981	0.964	0.0221 (active)	0.897	0.383	0.83	0.0358 (active)	0.048 (active)	0.0101 (active)	0.0424 (active)	0.859
OC(Cc1ccccc1Cl)(Cn1cncn1)C1(Cl)CC1 (stereo not given)	0.963	0.993	0.941	0.849	0.897	1.16	1.02	0.95	1.01	0.977	1.05	0.998
CNC(=O)Oc1cc(C)c(SC)c(C)c1	1.01	0.987	0.967	0.982	0.984	0.883	0.931	1.11	1.02	0.912	0.928	0.968
CCNc1nc(NC(C)C)nc(SC)n1	1.01	0.974	0.989	1	1.13	0.987	0.992	0.999	1.01	1.04	1.02	0.973
O=[N+]([O-])c1ccc(O)c([N+](=O)[O-])c1	0.904	0.998	0.998	1.02	0.927	1.06	0.97	0.673	0.948	0.985	0.912	0.992
Cc1cc(Cl)ccc1N=CN(C)C.Cl	1.09	1	0.98	1.01	1.01	1.01	1.03	1	1.02	1.01	0.994	0.99
CCC(C)(C)C(=O)OC1=C(c2ccc(Cl)cc2Cl)C(=O)OC12CCCCC2	0.977	0.966	0.949	0.906	0.968	0.928	0.987	1.02	0.861	0.968	1.02	1.03
COc1cccc(C(=O)NN(C(=O)c2cc(C)cc(C)c2)C(C)(C)C)c1C	1.01	0.974	0.97	1.07	0.884	0.818	0.947	0.966	0.86	0.908	0.985	0.966
O=C(O)C(F)(F)C(F)(F)C(F)(F)C(F)(F)C(F)(F)C(F)(F)F	1	0.998	1	1.01	0.955	1.03	1.01	1	1.08	1.03	1.03	1.02
CNC(=O)O/N=C(\C)C(C)S(C)=O (stereo not given)	1.01	1.02	0.987	0.914	1.02	0.881	1.02	1.04	1.05	1.02	0.991	0.96
ClC1=C(Cl)C2(Cl)C(CBr)CC1(Cl)C2(Cl)Cl (stereo not given)	0.994	0.956	0.986	1.01	0.969	0.858	1.03	1.01	0.973	0.973	0.993	1.03
CN(C)C(=O)Nc1cccc(C(F)(F)F)c1	0.965	1.01	0.986	1.01	1.05	1.05	0.985	1.07	0.961	1	0.979	0.991
CCC(C)n1c(=O)[nH]c(C)c(Br)c1=O (stereo not given)	1.02	0.979	0.94	1.07	1.01	0.869	1.03	0.461	0.926	0.891	0.975	0.901
CS/C(C)=N/OC(=O)N(C)SN(C)C(=O)O/N=C(\C)SC	0.98	1.02	1.01	1.17	1.04	1.05	0.941	1.04	1.03	1.03	1.01	0.955
CCOP(=S)(Oc1ccc([N+](=O)[O-])cc1)c1ccccc1 (stereo not given)	0.949	1.04	1.05	1.02	1.09	1.04	1.07	1.09	0.947	0.99	1.04	1.04
Nc1cc(Cl)ccc1Cl	1	1	1.01	0.989	1.07	1.04	0.958	1	1.02	1.04	1.09	1
CCNS(=O)(=O)C(F)(F)C(F)(F)C(F)(F)C(F)(F)C(F)(F)C(F)(F)C(F)(F)C(F)(F)F	0.995	0.987	0.99	0.975	0.968	1.05	0.891	0.978	1.01	0.947	1.03	0.96
Cn1cc(-c2ccccc2)c(=O)c(-c2cccc(C(F)(F)F)c2)c1	1.02	0.978	0.968	0.998	0.907	0.963	0.983	0.974	0.999	0.943	1.04	0.986
ClC1=C(Cl)[C@]2(Cl)[C@@H]3[C@@H]4C[C@@H]([C@H]5O[C@@H]45)[C@@H]3[C@@]1(Cl)C2(Cl)Cl	0.95	0.977	0.996	0.999	0.881	0.999	0.959	0.899	1.05	0.932	1	1.03
CCNC(=O)NC(=O)/C(C#N)=N/OC	1.05	1.04	1.02	0.919	1.2	1.06	0.94	1.02	1.04	1.01	1.16	0.949
Oc1ccc(Cl)cc1Cl	1.01	0.974	0.979	1.13	0.93	0.769	1.01	0.969	0.967	0.853	0.907	0.901
CCNc1nc(NCC)nc(SC)n1	0.99	1.02	0.99	1.02	1.06	1.13	1.08	0.88	1.01	1.04	1.08	0.978
C[C@@H](Oc1ccc(Oc2ccc(C(F)(F)F)cn2)cc1)C(=O)O	1.03	1	1	1.06	1.06	0.867	1.02	1.03	1.01	1.07	0.99	1.05

SMILES	growth AUC (Coprococcus comes)	growth AUC (Escherichia coli ED1a)	growth AUC (Escherichia coli IAI1)	growth AUC (Eubacterium rectale)	growth AUC [1]	growth AUC (Lactobacillus gasseri)	growth AUC (Lactobacillus paracasei)	growth AUC (Odoribacter splanchnicus)	growth AUC [2]	growth AUC (Parabacteroides merdae)	growth AUC (Roseburia intestinalis)	growth AUC (Streptococcus salivarius)
CCCN(CCCl)c1c([N+](=O)[O-])cc(C(F)(F)F)cc1[N+](=O)[O-]	0.914	0.983	0.987	0.942	1.05	0.875	1.06	1.13	0.962	0.955	0.989	0.928
c1cc2ccc3cccc4ccc(c1)c2c34	0.914	0.958	0.982	1.04	0.945	0.993	0.934	1	0.751 (active)	0.976	0.977	0.927
CCCCCCCCCc1ccc(O)cc1	0.989	0.998	1.01	0.968	0.989	0.904	1.01	0.841	0.885	0.971	0.897	0.927
O=C(O)c1nc(Cl)ccc1Cl	1.03	0.995	1.01	0.952	0.998	1.09	1.03	1.01	1.03	1.03	1.07	1.02
Cc1ccc(N(SC(F)(Cl)Cl)S(=O)(=O)N(C)C)cc1	1.02	0.974	0.982	1.03	1	1.07	1	1.02	1.06	1.04	1.01	1.01
ClC1=C(Cl)C(Cl)(C2(Cl)C(Cl)=C(Cl)C(Cl)=C2Cl)C(Cl)=C1Cl	1.05	1.04	1.01	0.861	1.13	1.01	0.987	1	0.958	0.863	0.91	0.962
CC(C)(C)C(O)C(Oc1ccc(-c2ccccc2)cc1)n1cncn1 (mixture of isomers)	1	1.01	1.05	0.964	1.07	0.949	0.958	0.952	0.918	0.976	1.02	1.01
COc1cc(Cl)c(OC)cc1Cl	1.04	1.03	1.01	0.986	0.951	0.94	0.94	1	1.02	1.05	1.04	1.04
O=C1C[C@@H]2OCC=C3CN4CC[C@]56c7ccccc7N1[C@H]5[C@H]2[C@H]3C[C@H]46	0.984	0.973	0.985	1	0.909	0.928	1.09	1.08	0.988	0.967	0.998	0.968
CC(=O)O.CCCCCCCCCCCCN=C(N)N	1.02	1.02	1.02	1.04	1.04	0.794	1.02	1.02	0.933	0.996	0.805	1.03
COCc1c(F)c(F)c(COC(=O)C2C(C=C(C)C)C2(C)C)c(F)c1F (stereo not given)	0.979	1.01	1.02	0.906	1.04	0.873	0.978	1.05	1.03	1.02	1	1.06
CCS(=O)c1c(C#N)nn(-c2c(Cl)cc(C(F)(F)F)cc2Cl)c1N (stereo not given)	0.99	0.988	0.995	1.02	1.04	0.909	1.02	0.971	0.949	0.965	1.01	1.06
O=C(O)c1ccccc1C(=O)Nc1cccc2ccccc12	0.971	1.05	1	1.08	1.06	0.979	1.02	1.06	0.979	0.987	0.993	0.932
CCOP(=S)(OCC)SCS(=O)(=O)C(C)(C)C	0.991	1.01	0.966	1.08	0.964	1.02	1.03	0.979	1.02	0.986	1.02	0.984
NC(=S)c1c(Cl)cccc1Cl	1.01	0.994	0.979	1.22	0.822	0.884	0.953	0.985	0.965	0.887	1	0.943
CCCCOC(=O)N(C)SN(C)C(=O)Oc1cccc2c1OC(C)(C)C2	1	1.07	1.01	1.2	0.942	0.966	1.05	1.03	1.03	1.01	0.992	1.02
O=C(O)c1ccc(Cl)nc1	0.946	1.01	0.967	1.05	1.1	1.15	0.974	0.968	1.02	1.01	1.16	0.973
CNC(=O)/C(=N/OC)c1ccccc1Oc1ccccc1	0.989	1	0.997	0.977	0.968	1.04	1.05	0.992	0.995	0.997	1.04	0.989
CNC(=O)ON=C(CSC)C(C)(C)C	0.968	1.01	1	0.981	1.01	1.03	0.985	0.983	1.02	1.02	1.02	1.02
COP(=S)(OC)SC(CC(=O)O)C(=O)O (stereo not given)	1.01	1.02	0.974	0.884	1.01	1.03	0.972	1.14	0.956	0.976	1.02	1.03
CC1(C)C(/C=C(\Cl)c2ccc(Cl)cc2)C1C(=O)OC(C#N)c1ccc(F)c(Oc2ccccc2)c1 (stereo not given)	0.968	0.986	1.01	0.864	1.02	1.04	0.913	1.03	1	1	1.07	1.03
CC(=O)CC(c1ccc(Cl)cc1)c1c(O)c2ccccc2oc1=O (stereo not given)	0.987	0.952	1.02	0.881	0.929	1.3	0.982	0.971	0.787 (active)	0.954	1.04	0.987
ClC1=C(Cl)[C@]2(Cl)[C@@H]3[C@H]4C[C@H]([C@@H]5O[C@H]45)[C@@H]3[C@@]1(Cl)C2(Cl)Cl	0.943	0.994	0.966	1.02	1.05	0.936	0.963	0.998	0.897	0.946	0.909	0.963
COP(N)(=O)SC (stereo not given)	1.08	1.03	1.02	1.08	1.11	0.836	1.07	1.04	1.01	1.06	1	0.996
C=CCC1=C(C)C(OC(=O)C2C(C=C(C)C)C2(C)C)CC1=O (mixture of isomers)	0.963	0.968	1.01	1.09	1.01	0.818	0.943	1.01	0.771	0.955	0.924	0.953

Reference: the supplement of paper PMC12669032
